For 9 compounds, growth results are on record in PubChem BioAssay (NCI).

Common to all, as to test: NCI-60 one-dose screen, 48 h (100 = growth as untreated, 0 = no growth, -100 = all killed)
The test system of test [1] is SK-MEL-2 melanoma. The settings on record: 10 µM.
The subject of test [2] is EKVX NSCLC. The settings on record: 10 µM.
Test [3] has as its system SN12C renal. The settings on record: 10 µM.
The subject of test [4] is UO-31 renal. The settings on record: 10 µM.
For test [5], the system named is TK-10 renal. The note with it: 10 µM unless noted.
Test [6] deals with ACHN renal. The settings on record: 10 µM.
Test [7] concerns CAKI-1 renal. The settings on record: 10 µM.
The subject of test [8] is A498 renal. The settings on record: 10 µM.
The subject of test [9] is CCRF-CEM leukemia. The note with it: 10 µM.
Test [10] has as its system MOLT-4 leukemia. The note with it: 10 µM.
The subject of test [11] is RPMI-8226 leukemia. The settings on record: 10 µM.
The test system of test [12] is OVCAR-8 ovarian. The settings on record: 10 µM.
Test [13] concerns OVCAR-5 ovarian. The note with it: 10 µM.
In test [14] the test system is OVCAR-4 ovarian. The settings on record: 10 µM.
For test [15], the system named is SK-OV-3 ovarian. The settings on record: 10 µM.
The test system of test [16] is IGROV1 ovarian. The note with it: 10 µM.
Test [17] concerns OVCAR-3 ovarian. The note with it: 10 µM.
Test [18] deals with HS 578T breast. The note with it: 10 µM.
Test [19] concerns NCI/ADR-RES ovarian. The settings on record: 10 µM.
Test [20] concerns SR leukemia. The settings on record: 10 µM.

The panel holds about 83,000 compounds, 20% with a hit somewhere; the sample as a whole holds those more often.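 Results are percent growth after 48 hours of single-concentration exposure. 100 means growth as in untreated cells, lower positive values show inhibition; negative values down to -100 show cell death.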 Values without a mark were called inactive. Active and inactive are the calls of the source. The calls were made as follows: active = growth percent below 10; inactive = the rest.

As for `CC1SC(N)=NC1=O` (configuration not stated), the growth in [1] is 111%; in [2], 96.2%; in test [3], 120%; in test [4], 92.2%; in [5], 108%; in test [6], 108%. Besides, the growth in test [7] was 103%; in test [8], 107%; in [9] it was 99.3%; in test [10], 122%; in test [11], 96.7%; in test [12] it was 105%. In addition, the growth in [13] is 85.9%; in test [14], 117%; in test [15], 115%; in test [16], 108%; in test [17], 116%; in test [18], 108%. For the same compound, the growth in [19] was 106%.
As for `CN(C)C(=O)Oc1cccc([N+](C)(C)C)c1`, the growth in [1] was 124%; in test [2] it was 93.1%; in [3] it was 97.8%; in [4] it was 98.6%; in [5], 125%; in test [6], 97.9%. Besides, the growth in test [7] is 89.9%; in test [8], 95.5%; in test [9], 113%; in [10] it was 102%; in test [11], 117%; in test [12], 103%. Moreover, the growth in test [13] is 104%; in test [14], 83.9%; in [15] it was 107%; in test [16], 115%; in [17], 115%; in test [18] it was 107%. In addition, the growth in test [19] was 114%.
Turning to `CN(C)c1ccc(CNC(C(=O)c2ccccc2)c2ccccc2)cc1` (configuration not stated), the growth in test [1] was 74.5%; in test [2] it was 101%; in test [3], 115%; in test [4], 102%; in [5], 112%; in [6], 101%. The growth is 102% in [7]; 8.44% (active) in test [8]; 90.9% in test [9]; 94.9% in test [10]; 90.8% in [20]; 95.9% in [12]. The growth was 110% in [13]; 99.1% in test [14]; 103% in [15]; 98.2% in test [16]; 114% in test [17]; 46.1% in test [18]. The growth in [19] is 101%.
Regarding `CCn1c(=O)n(C)c2c(=O)n(C)c(=O)n(C)c21`, the growth is 104% in [1]; 103% in [2]; 105% in test [3]; 87.4% in [4]; 102% in [5]; 105% in test [6]. The growth was 98.3% in test [7]; 91.7% in [8]; 98.2% in [9]; 101% in test [10]; 101% in [20]; 101% in test [12]. Also, the growth in test [13] was 108%; in test [14] it was 111%; in [15], 106%; in test [16], 122%; in [18] it was 110%; in [19], 105%.
Take `c1cc[n+](C2c3ccccc3C([n+]3ccccc3)c3ccccc32)cc1` (configuration not stated): the growth was 92.8% in test [1]; 48.3% in test [2]; 26.7% in [3]; 61.8% in test [4]; 52% in test [5]; 91.8% in test [6]. Besides, the growth in test [7] is 87.3%; in test [8], 94.9%; in test [9], -42.3% (active); in test [10], 86.5%; in [20] it was 50.6%; in test [12], 46.8%. The growth in [13] was 95%; in test [14] it was 75.3%; in test [15] it was 92.5%; in test [16] it was 30.4%; in [17] it was 77.1%; in [19] it was 106%.
Regarding `Cc1cccc([N+](=O)[O-])c1Cl`, the growth in [1] was 109%; in test [2], 96.8%; in test [3], 106%; in test [4], 87.3%; in [5] it was 119%; in test [6] it was 97.4%. The growth in [7] was 92.3%; in test [8], 94.5%; in [9], 99%; in test [20] it was 117%; in test [11], 103%; in test [12], 99.6%. In addition, the growth in [13] was 96.4%; in test [14] it was 109%; in [15], 107%; in test [16], 112%; in [17] it was 106%; in test [18], 98.1%. For the same compound, the growth in test [19] was 92.8%.
Consider `CN1C(=O)CN2CCc3ccccc3C2c2cc(Cl)ccc21` (configuration not stated), for which the growth in [1] is 81.7%; in [2], 91.5%; in test [3], 85.1%; in test [4], 74.3%; in [5], 111%; in [6] it was 93.6%. Further, the growth in test [7] is 81%; in test [8], 54.5%; in [9] it was 93.6%; in test [10] it was 105%; in [11] it was 88.3%; in [12], 101%. Moreover, the growth in test [13] is 83.9%; in [14], 104%; in test [15], 90.7%; in test [16], -12.2% (active); in test [17], 103%; in [18], -5.49% (active). Moreover, the growth in test [19] was 96.7%.
For `COC(=O)c1cccnc1`, the growth in test [1] was 93.2%; in test [2], 105%; in [3], 93.2%; in [4] it was 78.9%; in [5], 96.9%; in test [6], 90.6%. The growth was 94.8% in test [7]; 101% in test [8]; 96.2% in [9]; 98.3% in test [10]; 104% in test [20]; 92.2% in test [12]. Also, the growth in test [13] is 90.3%; in test [14] it was 110%; in test [15] it was 101%; in [16] it was 91.9%; in test [17], 106%; in test [18], 99.3%. For the same compound, the growth in test [19] was 95.9%.
For the compound `S=c1sc2ccccc2n1CN1CCCCC1`, the growth is 94% in [1]; 104% in [2]; 109% in test [3]; 77.2% in [4]; 93.7% in test [5]; 98.7% in test [6]. Besides, the growth in test [7] was 88.2%; in test [8] it was 96.5%; in test [9] it was 102%; in [10] it was 112%; in test [12] it was 99.6%; in [13], 85%. Moreover, the growth in [15] is 94.5%; in test [16] it was 105%; in [17] it was 93.3%; in test [18], 100%; in test [19], 93.4%.
